Assay results published in PubChem BioAssay (NCATS).
Records with an inconclusive call do not appear. Active and inactive are the calls of the source. Calls come from the whole dose curve; as a rule, active = well fitted cell-killing curve with a large enough effect; inconclusive = small, poorly fitted or top-dose-only effect, or effect the other way; inactive = flat fitted curve, though single readings scatter.

What was measured:
Test in all cases: Primary qHTS to identify gynecologic anti-cancer compounds using libraries of approved drugs and bioactive compounds (AID 1345084); note: nearly all actives have a fitted effect of over 55% in size
Conditions in all cases: Gynecologic cancer cell panel viability, ATPlite luminescence, 48 h; series mostly up to 57.5 µM
[1] = tested on: JEG-3
Summary of the method: (§1)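 Five-point cytotoxicity, 48 h drug exposure at 37 C, 5% CO2, on cells seeded 16 h beforehand. ATP content read by ATPlite luminescence.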

[2] = tested on: OV90
Summary of the method: as §1

[3] = tested on: PA-1
Summary of the method: as §1

[4] = tested on: Tov-21-G
Summary of the method: as §1

[5] = tested on: Tov112D
Summary of the method: as §1
% is set by controls: 0 for no effect and ±100 for the full control effect; potency is the fitted concentration of half-maximal effect.

CC1(C)C=CN2C(=O)C3=CCCN3C(=O)[C@@H]2C[C@@]12Nc1ccccc1C2=O
inactive: Potency [1] | Potency [2] | Potency [3] | Potency [4] | Potency [5]

c1ccc(N2CCN(CCc3nn[nH]n3)CC2)cc1
inactive: Potency [1] | Potency [2] | Potency [3] | Potency [4] | Potency [5]

CC1=CC(=O)[C@]2(O[C@@H]3O[C@@H](C)[C@H](O)[C@@H](O)[C@H]3OC(=O)/C=C/c3ccccc3)C=CO[C@@H](O[C@@H]3O[C@H](CO)[C@@H](O)[C@H](O)[C@H]3O)[C@H]12
inactive: Potency [1] | Potency [2] | Potency [3] | Potency [4] | Potency [5]

C=CC1(C)CC(OC(=O)/C(C)=C\COC(C)=O)C(C(=C)C(=O)O)C(O)C1C(=C)CO (stereo not given)
inactive: Potency [1] | Potency [2] | Potency [3] | Potency [4] | Potency [5]

O=C(Cc1ccc(-c2ccccc2)cc1)NC1CCC1
inactive: Potency [1] | Potency [2] | Potency [3] | Potency [4] | Potency [5]

N[C@@]1(C(=O)O)CC[C@H]2[C@H](C(=O)O)[C@H]21
inactive: Potency [1] | Potency [2] | Potency [3] | Potency [4] | Potency [5]

CC(C)=CCC/C(C)=C/CO[C@@H]1O[C@H](CO)[C@@H](O)[C@H](O)[C@H]1O
inactive: Potency [1] | Potency [2] | Potency [3] | Potency [4] | Potency [5]

Cc1cc(C(=O)N2CCCCc3ccccc32)ccc1CNC(=O)N1CCC[C@H]1C(=O)N(C)C
inactive: Potency [1] | Potency [2] | Potency [3] | Potency [4] | Potency [5]

CC(=O)OC1C[C@@]2(C)[C@@H](CC[C@@H](C)[C@]23Cc2c(O)cc4c(c2O3)CNC4=O)C(C)(C)[C@@H]1O (stereo not given in full)
inactive: Potency [1] | Potency [2] | Potency [3] | Potency [4] | Potency [5]

CC1(C)CCC2(C(=O)OC3OC(CO)C(O)C(O)C3O)CCC3(C)C(=CCC4C5(C)CCC(O)C(C)(C(=O)O)C5CCC43C)C2C1O (stereo not given)
inactive: Potency [1] | Potency [2] | Potency [3] | Potency [4] | Potency [5]

CCC(O)(C(=O)OCc1ccccc1NC(=O)CCC(=O)O)C(C)O (stereo not given)
inactive: Potency [1] | Potency [2] | Potency [3] | Potency [4] | Potency [5]

NC(=O)c1cnc(NCCc2ccc(O)c(Cl)c2)nc1NCc1ccccc1
active: Potency [3] 10000 nM | Potency [4] 7940 nM | Potency [5] 12600 nM
inactive: Potency [1] | Potency [2]

CC1CC(O)/C=C/C(O)C(O)CC(=O)Cc2c(Cl)c(O)cc(O)c2C(=O)O1 (stereo not given)
inactive: Potency [1] | Potency [2] | Potency [3] | Potency [4] | Potency [5]

CN(C)CC1CCOC1(c1ccccc1)c1ccccc1 (stereo not given)
inactive: Potency [1] | Potency [2] | Potency [3] | Potency [4] | Potency [5]

COc1ccc(CCO[C@@H]2CCCC[C@H]2N2CC[C@@H](O)C2)cc1OC
inactive: Potency [1] | Potency [2] | Potency [3] | Potency [4] | Potency [5]

COc1ccc([C@@H]2OC[C@H]3[C@@H]2CO[C@@H]3c2ccc(OC3OC(CO)C(O)C(O)C3O)c(OC)c2)cc1OC (stereo not given in full)
inactive: Potency [1] | Potency [2] | Potency [3] | Potency [4] | Potency [5]

CC1=CCC(C(C)(C)O[C@@H]2O[C@H](CO[C@@H]3O[C@@H](C)[C@H](O)[C@@H](O)[C@H]3O)[C@@H](O)[C@H](O)[C@H]2O)CC1 (stereo not given in full)
inactive: Potency [1] | Potency [2] | Potency [3] | Potency [4] | Potency [5]

CCCC1(c2ccccc2)NC(=O)N(CC(=O)N(C)Cc2c(F)cccc2Cl)C1=O (stereo not given)
inactive: Potency [1] | Potency [2] | Potency [3] | Potency [4] | Potency [5]

C[C@@H]1CC[C@]2(C(=O)O)CC[C@]3(C)C(=CCC4[C@@]5(C)C[C@@H](O)[C@H](O)[C@@](C)(CO)C5CC[C@]43C)C2[C@]1(C)O (stereo not given in full)
inactive: Potency [1] | Potency [2] | Potency [3] | Potency [4] | Potency [5]

CN(C)c1ccc2c(c1)OC(N)=C(C#N)C2c1cccc(C(F)(F)F)c1 (stereo not given)
active: Potency [1] 282 nM | Potency [2] 1410 nM | Potency [3] 178 nM | Potency [4] 251 nM | Potency [5] 316 nM

Cc1c(C(=O)Nc2ccc(N3CC(C)OC(C)C3)nc2)cccc1-c1ccc(OC(F)(F)F)cc1 (stereo not given)
inactive: Potency [1] | Potency [2] | Potency [3] | Potency [4] | Potency [5]

CC1(C)CC[C@]2(C(=O)O[C@@H]3O[C@H](CO)[C@@H](O)[C@H](O)[C@H]3O)CC[C@]3(C)C(=CCC4[C@@]5(C)C[C@@H](O)[C@H](O)C(C)(C)C5CC[C@]43C)C2[C@@H]1O (stereo not given in full)
inactive: Potency [1] | Potency [2] | Potency [3] | Potency [4] | Potency [5]

CC(C)=CCC[C@](C)(O[C@@H]1O[C@H](CO[C@@H]2O[C@H](CO)[C@@H](O)[C@H](O)[C@H]2O)[C@@H](O)[C@H](O)[C@H]1O)C1CC[C@]2(C)[C@@H]1[C@H](O)CC1[C@@]3(C)CC[C@H](O[C@@H]4O[C@H](CO)[C@@H](O)[C@H](O)[C@H]4O[C@@H]4O[C@H](CO)[C@@H](O)[C@H](O)[C@H]4O)C(C)(C)[C@@H]3CC[C@]12C (stereo not given in full)
inactive: activity change, negative = cytotoxicity [1] -5.88% [at 11.6 µM] | activity change, negative = cytotoxicity [2] 2.46% [at 11.6 µM] | activity change, negative = cytotoxicity [3] 0.278% [at 11.6 µM] | activity change, negative = cytotoxicity [4] 1.55% [at 11.6 µM] | activity change, negative = cytotoxicity [5] 0.741% [at 11.6 µM]

Cn1c(=O)cc(N2CCCC(N)C2)n(Cc2cc(F)ccc2C#N)c1=O (stereo not given)
inactive: Potency [1] | Potency [2] | Potency [3] | Potency [4] | Potency [5]

O=C(O)c1ccccc1NC(=O)N1CCC(c2ccccc2C(F)(F)F)CC1
inactive: Potency [1] | Potency [2] | Potency [3] | Potency [4] | Potency [5]
